Compound activity deposited in PubChem by National Center for Advancing Translational Sciences (NCATS).
BAZ2B block = blocks human BAZ2B. Q9UIF8. 360,000 compounds, 4.4% hits. AlphaScreen BAZ2B-H3K14Ac peptide displacement. Potency, µM (highest dose often 114 µM), hits mostly inhibitors; also: nearly all actives have a fitted effect of over 60% in size
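AlphaScreen displacement of biotin-H3(5-23)K14Ac peptide (50 nM final) from BAZ2B (50 nM final) in PBS pH 7.4, 0.01% Tween-20; complex preformed 30 min RT, then compounds (top 110 uM) 30 min RT, beads 20 min dark.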
JMJD2A Tudor = JMJD2A Tudor domain (human) inhibition. O75164. AlphaScreen JMJD2A-Tudor / H3K4me3 peptide binding. Potency, µM (doses to about 114 µM), usual class: inhibitors. 390,000 compounds, 4.4% hits. AID 504339; also: nearly all actives have a fitted effect of over 50% in size
G9a block = G9a (human) methyltransferase inhibition | AID 504332 | Potency, µM (doses to about 102 µM), usual class: inhibitors | 350,000 compounds, 8.8% hits | G9a H3K9 monomethylation, AlphaScreen, 2 h; also: nearly all actives have a fitted effect of over 75% in size
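Using a bead-based AlphaScreen, monomethylated H3K9 product from 2 h room-temperature reactions (G9a 20 nM, peptide 500 nM, SAM 20 uM) was detected with 0.5 ug/mL rabbit anti-H3K9me1 antibody.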
PI5P4K alpha inh = PI5P4K alpha (human) kinase inhibition. P48426. PI5P4Kalpha enzyme, ADP-Glo luminescence, 60 min; active compounds read low. max response, %. 330,000 compounds, 1.2% hits; active = max response of -50% or lower; inconclusive = between -30% and -50%; inactive = -30% or higher; also: value at the top dose of about 77 µM
Target sequence (P48426 whole entry, looked up): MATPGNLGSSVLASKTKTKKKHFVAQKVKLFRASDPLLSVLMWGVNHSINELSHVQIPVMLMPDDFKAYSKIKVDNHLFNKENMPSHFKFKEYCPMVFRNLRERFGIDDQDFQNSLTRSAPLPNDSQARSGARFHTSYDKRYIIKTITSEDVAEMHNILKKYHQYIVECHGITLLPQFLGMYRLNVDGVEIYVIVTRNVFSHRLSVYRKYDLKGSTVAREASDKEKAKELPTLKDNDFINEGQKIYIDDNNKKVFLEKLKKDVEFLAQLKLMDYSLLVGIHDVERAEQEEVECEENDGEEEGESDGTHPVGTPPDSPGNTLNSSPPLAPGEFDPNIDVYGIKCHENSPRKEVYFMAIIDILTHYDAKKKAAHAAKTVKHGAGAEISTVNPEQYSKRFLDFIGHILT
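ADP-Glo luminescence end-point read after a 60 min room-temperature kinase reaction of PI5P4Kalpha plus substrate, initiated with ATP at 5 microM final. Buffer: 0.038 M HEPES pH 7.4, EGTA, 0.1% CHAPS, 5% DMSO.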
PLK1 PBD block = PLK1 (human) polo-box domain binding inhibition; P53350; Plk1 PBD binding of FITC phosphopeptide, fluorescence polarization; 360,000 compounds, 2.8% hits; AID 720504; Potency, µM, actives largely listed as inhibitors; also: series mostly up to about 57 µM; nearly all actives have a fitted effect of over 65% in size
HP1b binding inh = HP1-beta chromodomain-methylated histone interaction inhibition; 390,000 compounds, 0.56% hits; Potency, µM (series often up to 114 µM), hits mostly inhibitors; AlphaScreen HP1-beta / biotin-H3K9me3 peptide binding; P83916; also: nearly all actives have a fitted effect of over 70% in size
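Compound inhibition of the preformed complex between 50 nM HP1-beta and 50 nM biotinylated H3K9me3 peptide was read by AlphaScreen. Buffer was PBS pH 7.4 with 0.01% Tween-20. Incubations ran 30 min at room temperature, with 10 ug/mL donor/acceptor beads.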
Each line names hits and unclear results; the compound was inactive in the other large screens; ! = a repeat was not active. The list is not random: actives were taken first. Their share in the collection is about 12%. Unless noted, calls follow the shape of the dose curve; as a rule, active = well fitted curve in the direction sought with a large enough effect; inconclusive = small, poorly fitted or top-dose-only effect, or another doubt; inactive = no such curve, though single readings can be large; an effect the other way counts as inactive or inconclusive.

CC(C)(C)c1ccc(C(=O)N2CCC(NC(=O)c3ccccc3)CC2)cc1	none
Cn1cccc1Cc1nnc(SCC(=O)N2CCOCC2)n1CCc1ccccc1	G9a block 44.7µM
COc1ccc(OC)c(CCNC(=O)c2c(C)nn(-c3ccc(F)cc3)c2-n2cccc2)c1	BAZ2B block inconclusive, G9a block inconclusive (no result: PI5P4K alpha inh, PLK1 PBD block)
COc1cccc(/C=N/n2c(C3CCCCC3)n[nH]c2=S)c1OC	JMJD2A Tudor inconclusive, G9a block inconclusive, PLK1 PBD block inconclusive
CN(C(=O)/C=C/c1ccc([N+](=O)[O-])s1)c1ccccc1	BAZ2B block 40µM, JMJD2A Tudor inconclusive, G9a block 45µM, PLK1 PBD block inconclusive
O=C(Cc1c(F)cccc1Cl)Nc1cc(S(=O)(=O)N2CCOCC2)ccc1N1CCOCC1	G9a block 50.1µM
CC1(C(=O)NS(=O)(=O)c2cccs2)CCN1C(=O)CCc1ccc(Cl)cc1Cl (centres undefined)	none (no result: BAZ2B block, JMJD2A Tudor, G9a block, HP1b binding inh)
Oc1ccccc1C1=Nc2nc3ccccc3n2C(c2ccccc2)C1 (centres undefined)	BAZ2B block inconclusive, JMJD2A Tudor inconclusive, G9a block 13µM
CCN(CC)C(=O)C(=O)c1cccn1-c1c(Cl)cccc1C#N	none
O=C1CCC/C1=C/Nc1ccc(Cl)cc1	none
COc1ccc(NC(=O)CN(c2cc(C)cc(C)c2)S(=O)(=O)c2c(C)n[nH]c2C)cc1	JMJD2A Tudor 50µM, PLK1 PBD block 30µM
COc1ccc(CCNC(=O)c2ccc3c(c2)NC(=O)C(CSCc2cc(C)ccc2C)N3)cc1OC (centres undefined)	G9a block 1.8µM (no result: JMJD2A Tudor, PI5P4K alpha inh, PLK1 PBD block, HP1b binding inh)
COc1ccc(C2CC(c3ccccc3)=NN2C(=O)CCCC(=O)O)cc1 (centres undefined)	none
CC(C(=O)NC1C=CS(=O)(=O)C1)N1C(=O)/C(=C/c2ccc(Cl)cc2)SC1=S (centres undefined)	BAZ2B block 22µM, JMJD2A Tudor inconclusive, PLK1 PBD block inconclusive (no result: G9a block)
COc1ccc2[nH]c3c(=O)n(CCCCC(=O)N4CCC(C(N)=O)CC4)c(=S)[nH]c3c2c1	JMJD2A Tudor 3.5µM, G9a block inconclusive (no result: PI5P4K alpha inh)
O=C(Nc1ccc(F)cc1)c1ccc(Cn2nc(N3CCN(c4ccccc4)CC3)ccc2=O)o1	JMJD2A Tudor inconclusive (no result: PI5P4K alpha inh, PLK1 PBD block)
CN1CCN(CCCN2c3ccccc3Sc3ccc(Cl)cc32)CC1	BAZ2B block 20µM, JMJD2A Tudor 45µM, G9a block 16µM!, HP1b binding inh inconclusive
COc1cccc(Cn2c(=O)c(-c3cccc(F)c3)nc3cncnc32)c1	none (no result: BAZ2B block, JMJD2A Tudor, PI5P4K alpha inh, PLK1 PBD block, HP1b binding inh)
COc1cc(CN2CCNC(=O)C2CC(=O)NCCC2=CCCCC2)cc(OC)c1 (centres undefined)	G9a block 50.1µM
Cc1cc(C)c2ccc(NN)nc2c1O	G9a block 32µM
Cn1ncc2c(c(SCc3ccc(Cl)cc3Cl)nn2C)c1=O	G9a block 8.9µM, PI5P4K alpha inh inconclusive, PLK1 PBD block 12µM, HP1b binding inh inconclusive
COc1ccc(C(=O)Nc2ccccc2-c2nc3ccccc3s2)c(OC)c1	none (no result: PI5P4K alpha inh, PLK1 PBD block)
Cc1ccc(S(=O)(=O)N/N=C/c2ccccc2O)cc1	none
COc1cc(/C=N/N2C(C)CCCC2C)cc(Br)c1O (centres undefined)	G9a block inconclusive (no result: BAZ2B block)
Cc1cccc(Cn2cccc2CNS(=O)(=O)c2ccccc2F)c1	none (no result: PI5P4K alpha inh, PLK1 PBD block)
O=Cc1c(OCc2ccccc2)ccc2ccccc12	PLK1 PBD block 17µM
O=C(CN1CCN(c2nc(-c3ccc(F)cc3)cs2)CC1)Nc1ccc2c(c1)OCO2	BAZ2B block inconclusive, G9a block 45µM
CCn1c(O)c(N=NC(=O)CNC(=O)/C=C/c2ccco2)c2ccccc21	G9a block 56µM (no result: PI5P4K alpha inh)
CCOC(=O)C1=C(C)N=c2s/c(=C\c3ccc(OCC(=O)O)cc3)c(=O)n2C1c1ccccc1 (centres undefined)	BAZ2B block inconclusive, PI5P4K alpha inh inconclusive, PLK1 PBD block inconclusive
COc1ccc(N2CCN(c3nc4ccccc4n3CC(=O)c3ccccc3)CC2)cc1	BAZ2B block inconclusive, JMJD2A Tudor inconclusive, G9a block 14.1µM, HP1b binding inh inconclusive
O=C(c1ccccc1F)N1CCN(c2ccc([N+](=O)[O-])cc2-n2cccc2)CC1	BAZ2B block 22µM, JMJD2A Tudor inconclusive (no result: G9a block)
